Experimental data taken from PubChem BioAssay (NCI).
Compounds without any hit were thinned out: in the full panel of roughly 83,000, 20% have a hit.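 Step 1: grow cells in 96-well plates. Step 2: add test compound at a single concentration. Step 3: incubate 48 h. Step 4: record percent growth.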 Calls of active or inactive are those of the source.

The compounds below were run on HT29 colon (assay: NCI-60 one-dose screen, 48 h (100 = growth as untreated, 0 = no growth, -100 = all killed)). Settings: 10 µM unless noted.
Method: Growth inhibition of the HT29 human tumor cell line is measured as a screen for anti-cancer activity. Cells are grown in 96 well plates and exposed to the test compound for 48 hours. Compounds are tested at a single concentration, which is 10^-5 M for most compounds. The reported endpoint is percent growth (GI% or GIPRCNT), where numbers from 0 - 100% represent growth inhibition, and numbers from -100% - 0 represent cell death. For example, a value of 40 represents 60% growth inhibition. A value of 0 means no net growth occurred over the course of the experiment. A value of -40 indicates 40% of cells at the beginning of the experiment died by the end of the experiment. A value of -100 means all cells are dead at the end of the experiment.
NCI-60 Human Tumor Cell Lines Screen was performed using the standard one-dose NCI protocol, which is described in more detail at https://dtp.cancer.gov/discovery_development/nci-60/default.htm.
Compounds with GIPRCNT values below 10 were considered active. Activity score was based on GIPRCNT using the following formula: […]
Score is 0 for GIPRCNT values of 100 or above, 50 for GIPRCNT values of 0, and 100 for GIPRCNT values of -100.

Row | Structure (SMILES) | growth
1 | CCN1C(=O)N(CC)C2Nn3c(s/c(=C\c4cccc([N+](=O)[O-])c4)c3=O)=NC21 (stereo not given) | 74.9% (inactive)
2 | O=C(/C=C/c1c(Cl)nc2sccn12)c1nccs1 | 97.5% (inactive)
3 | N#CCN1C(=O)C2C3=C(CCCC3)SC2N=C1CN1CCCC1 (stereo not given) | 110% (inactive)
4 | CS(=O)c1cccc(-c2ccc3nc(N)n(-c4ccc(C(F)(F)F)cc4)c(=O)c3c2)c1 (stereo not given) | 99.8% (inactive)
5 | CCCCCCCC/C=C\CCCCCCCCOc1ccccc1CC(=O)NCC[N+](C)(C)C | 33.4% (inactive)
6 | CCCCC1CCCCN1C(=O)OCC (stereo not given) | 94.1% (inactive)
7 | COc1cc(/C=N/Nc2ncc(-c3cc4cc5c(cc4o3)OCO5)s2)cc(OC)c1OC | 56.2% (inactive)
8 | COc1ccc(-c2nc3ccc4[nH]ncc4c3c3c2CCCC3)cc1B(O)O | 67.2% (inactive)
9 | CC(=O)OC[C@H]1OC(Sc2sc(C(=O)c3ccc(Br)cc3)c(N)c2-c2nc3ccccc3s2)[C@H](OC(C)=O)[C@@H](OC(C)=O)[C@@H]1OC(C)=O (stereo not given in full) | 63.1% (inactive)
10 | Nc1cc2c3c(cccc3c1)C(=O)N(CCN1CCCC1)C2=O | 26.2% (inactive)
11 | Cc1ccc(C(=O)COc2cccc(/C=C3\Oc4ccccc4C3=O)c2)cc1 | 114% (inactive)
12 | COc1ccc2[nH]c(O)c(/C=c3/cc4c(c(-c5ccc(F)c(OC)c5)n3)=Nc3ccccc3-4)c2c1 | -78.5% (active)
13 | N#Cc1c(-c2cccc(Cl)c2)cc(-c2cccc(F)c2)[nH]c1=O | 107% (inactive)
14 | COc1ccc(C(=O)/C=C/c2c(C(F)(F)F)nc3sccn23)cc1OC | 12.3% (inactive)
15 | Cc1ccc(S(=O)(=O)Oc2cc(OS(=O)(=O)c3ccc(C)cc3)cc(OS(=O)(=O)c3ccc(C)cc3)c2)cc1 | 98.7% (inactive)
16 | Cc1c(C(=O)NC(Cc2ccccc2)C(O)C(=O)NCc2ccc(F)cc2)[nH]c2ccccc2c1=O (stereo not given) | 102% (inactive)
17 | Cc1ccc(S(=O)(=O)N/N=C\c2cc(Cl)ccc2O)cc1 | 103% (inactive)
18 | Cc1ccc2c(c1)Sc1c(ccc3ccccc13)N2 | 73.3% (inactive)
19 | Fc1ccc(CNc2c3ccccc3nc3ccccc23)cc1F | 13.4% (inactive)
20 | COc1cc(C(=O)c2cc(C)c3[nH]c4ccc(Cl)cc4c3c2C)cc(OC)c1OC | 18.6% (inactive)

Row | Structure (SMILES) | growth
21 | c1ccc(-c2nc([P+](c3ccccc3)(c3ccccc3)c3ccccc3)c(N3CCOCC3)o2)cc1 | 0.225% (active)
22 | O=C(O)C1CCC(=O)N1C(=O)OCc1ccccc1 (stereo not given) | 101% (inactive)
23 | CC(C)(C)c1ccc(/C=C/C(=O)Nc2ccc(O)cc2)cc1 | 18.7% (inactive)
24 | CN(C)CCCn1c(=O)c2ccccc2c2ccccc21 | 50% (inactive)
25 | COC(=O)[C@H](CSC)N(C)C(=O)[C@@H]1CSSC[C@@H](NC(=O)c2nc3ccccc3cc2O)C(=O)NCC(=O)N1C | 76.1% (inactive)
26 | N=C1CCC(=N)c2c1c(O)c1ccccc1c2O | 101% (inactive)
27 | O=c1c2cc(F)ccc2sc2c(NCCCN3CCCC3)nc3ccccc3c12 | 5.1% (active)
28 | O=C(NC(CSSCC(NC(=O)c1ccccc1)C(=O)O)C(=O)O)c1ccccc1 (stereo not given) | 103% (inactive)
29 | CC(C)C(NC(=O)C1(NC(=O)OCc2ccccc2)CCCC1)C(=O)O (stereo not given) | 105% (inactive)
30 | COc1ccc2c(c1)O/C(=C\c1cccc(OCC(=O)Nc3nc(C)c(C)s3)c1)C2=O | -29.9% (active)
31 | COc1cc(N2C(=O)c3nccnc3C2=O)cc(OC)c1OC | 99.8% (inactive)
32 | Cc1ccc(N2CCN(C(=S)c3cccs3)CC2)cc1 | 90.9% (inactive)
33 | CCCCOc1nc2ccccc2cc1C1CNC(=O)c2ccccc2N1 (stereo not given) | 0.868% (active)
34 | NC(=N\N=C/c1ccccc1[N+](=O)[O-])/C(N)=N\N=C/c1ccccc1[N+](=O)[O-] | 103% (inactive)
35 | COc1ccc(N=C(c2ccccc2)C2C(=O)c3ccccc3C2=O)cc1 | 79.5% (inactive)
36 | Cc1cc(Cl)ccc1Nc1nc(C(F)(F)F)ccc1C(=O)N/N=C/c1ccc(N(C)C)cc1 | 32.5% (inactive)
37 | N/C(=N/N=C/c1ccccc1)N/N=C\c1ccccc1 | 27.7% (inactive)
38 | O=Cc1ccc(O)c2ncccc12 | 87.7% (inactive)
39 | CC1(C)CC[C@]2(C(=O)N3CCOCC3)CC[C@]3(C)C(=CC[C@@H]4[C@@]5(C)CC[C@H](OC(=O)c6cccnc6)C(C)(C)[C@@H]5CC[C@]43C)[C@@H]2C1 | 42.3% (inactive)
40 | CC/C=C\C/C=C\C[C@H](O)C/C=C1/C(=O)C=C[C@@H]1C/C=C\CCCC(=O)O | 12.6% (inactive)
